Experimental findings from PubChem BioAssay are described below.

Each structure is given as a SMILES string. The source made the active and inactive calls.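 The calls were made as follows: active = compounds that lower survival of DLD-1 colon cancer cells in the luminescence readout, no cutoff given; inactive = the rest.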

The experiment in a line: NPC library primary testing for decreased DLD-1 cell viability via CellTiter-Glo (AID 1117346). The following applies: DLD-1 viability, CellTiter-Glo luminescence; at 20 µM (top of the series). (In general: In ATP-based viability assays light output follows the ATP content of the culture.)
`Oc1cc(O)cc(O)c1`: the viability decrease (inhibition) is -3.4% (inactive).
With `CN(C)[C@@H]1C(=O)C(C(N)=O)=C(O)[C@@]2(O)C(=O)C3=C(O)c4c(O)cccc4C[C@H]3C[C@@H]12`, the viability decrease (inhibition) is 89.5% (active).
Consider `C#C[C@]1(O)CC[C@@H]2[C@@H]3CCC4=CCCC[C@@H]4[C@H]3C(=C)C[C@@]21CC`, for which the viability decrease (inhibition) was 101% (active).
As for `CCc1cc2cc(OC)c(OC)cc2c(Cc2ccccc2)n1`, the figure is 25.5% (inactive); as for `O=C1Nc2ccccc2C1(c1ccc(O)cc1)c1ccc(O)cc1`, 56.5% (active).
As for `NC(=O)NS(=O)(=O)c1ccc(Cl)cc1`, the viability decrease (inhibition) was -2.8% (inactive).
For the molecule `O=Cc1ccc(O)c(O)c1O`, the viability decrease (inhibition) is 36.5% (inactive).
With `O=C(Nc1ccc(Cl)cc1)Nc1ccc(Cl)c(C(F)(F)F)c1`, the viability decrease (inhibition) was 102% (active).
In the case of `CCOC(=O)C(C#N)=C(c1ccccc1)c1ccccc1`, the viability decrease (inhibition) is 15.2% (inactive).
As for `CCCCCOc1ccccc1/C(=C\SC)n1ccnc1`, the viability decrease (inhibition) was 99.5% (active).
